According to PubChem BioAssay AID1159580 (chemical genetic matrix, 2015):
Among all 5,500 compounds or so, about 2,000 (36%) were called active. Roughly 18% stayed inconclusive and do not appear here. Cut-off read from the data, not from the text of the source: active = normalized growth mostly below about 0.91 (no sharp cut-off); inconclusive = no clear call, values can overlap the other calls; inactive = mostly above about 0.92. This is one part of the list.

Assay: chemical genetic growth profiling, strain panel (AID 1159580);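 note: tested at 20 µM; growth read once vehicle control cultures reached saturation at 30 °C; 1 = growth at the plate median or of vehicle wells; lower values mean less growth of the strain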
Conditions: growth OD

Measured: normalized growth

COc1ccc2c(c1)CCC1C2CCC2(C)C1C[C@@H](O)C2O (stereo not given in full)
active: S. cerevisiae deletion strains, locus YLR262C, strain YPT6 (second series), stronger effect = lower value 0.755 | S. cerevisiae deletion strains, locus YLR320W, strain mms22, stronger effect = lower value 0.876 | S. cerevisiae deletion strains, locus YNL071W, strain lat1, stronger effect = lower value 0.833
inactive: S. cerevisiae deletion strains, locus YJL187C, strain SWE1, stronger effect = lower value 0.991 | S. cerevisiae deletion strains, locus YJR043C, strain POL32, stronger effect = lower value 0.999 | S. cerevisiae deletion strains, locus YJR075W, strain HOC1, stronger effect = lower value 0.982 | S. cerevisiae deletion strains, locus YKL009W, strain mrt4, stronger effect = lower value 0.948 | S. cerevisiae deletion strains, locus YKL068W, stronger effect = lower value 1 | S. cerevisiae deletion strains, locus YKL085W, strain MDH1 (second series), stronger effect = lower value 0.997 | S. cerevisiae deletion strains, locus YKL085W, strain MDH1, stronger effect = lower value 0.997 | S. cerevisiae deletion strains, locus YKL160W, strain elf1, stronger effect = lower value 0.958 | S. cerevisiae deletion strains, locus YKL190W, strain CNB1, stronger effect = lower value 1.01 | S. cerevisiae deletion strains, locus YKR001C, strain vps1, stronger effect = lower value 0.956 | S. cerevisiae deletion strains, locus YKR026C, strain gcn3, stronger effect = lower value 0.994 | S. cerevisiae deletion strains, locus YKR091W, strain srl3, stronger effect = lower value 0.997 | S. cerevisiae deletion strains, locus YLL001W, strain dnm1, stronger effect = lower value 0.966 | S. cerevisiae deletion strains, locus YLL026W, stronger effect = lower value 0.974 | S. cerevisiae deletion strains, locus YLL041C, strain sdh2, stronger effect = lower value 0.982 | S. cerevisiae deletion strains, locus YLR027C, strain aat2, stronger effect = lower value 0.974 | S. cerevisiae deletion strains, locus YLR039C, strain RIC1, stronger effect = lower value 0.947 | S. cerevisiae deletion strains, locus YLR058C, strain SHM2, stronger effect = lower value 1 | S. cerevisiae deletion strains, locus YLR102C, strain apc9, stronger effect = lower value 0.99 | S. cerevisiae deletion strains, locus YLR221C, strain rsa3, stronger effect = lower value 0.929 | S. cerevisiae deletion strains, locus YLR258W, strain gsy2, stronger effect = lower value 0.965 | S. cerevisiae deletion strains, locus YLR262C, strain YPT6, stronger effect = lower value 0.943 | S. cerevisiae deletion strains, locus YLR268W, strain sec22, stronger effect = lower value 0.973 | S. cerevisiae deletion strains, locus YLR330W, strain CHS5, stronger effect = lower value 1.01 | S. cerevisiae deletion strains, locus YLR342W, strain FKS1 (second series), stronger effect = lower value 0.912 | S. cerevisiae deletion strains, locus YLR342W, strain FKS1, stronger effect = lower value 0.947 | S. cerevisiae deletion strains, locus YLR357W, strain rsc2, stronger effect = lower value 0.987 | S. cerevisiae deletion strains, locus YLR370C, strain arc18, stronger effect = lower value 1 | S. cerevisiae deletion strains, locus YLR371W, strain rom2, stronger effect = lower value 0.985 | S. cerevisiae deletion strains, locus YLR384C, strain iki3, stronger effect = lower value 1.01 | S. cerevisiae deletion strains, locus YLR418C, strain cdc73, stronger effect = lower value 0.894 | S. cerevisiae deletion strains, locus YML016C, strain PPZ1, stronger effect = lower value 1.01 | S. cerevisiae deletion strains, locus YML032C, strain rad52, stronger effect = lower value 0.972 | S. cerevisiae deletion strains, locus YML120C, strain ndi1, stronger effect = lower value 0.998 | S. cerevisiae deletion strains, locus YML124C, strain tub3, stronger effect = lower value 0.998 | S. cerevisiae deletion strains, locus YMR058W, strain fet3, stronger effect = lower value 0.968 | S. cerevisiae deletion strains, locus YMR078C, strain ctf18, stronger effect = lower value 0.992 | S. cerevisiae deletion strains, locus YMR125W, strain sto1, stronger effect = lower value 1.01 | S. cerevisiae deletion strains, locus YMR129W, stronger effect = lower value 1.01 | S. cerevisiae deletion strains, locus YMR205C, strain PFK2, stronger effect = lower value 0.964 | S. cerevisiae deletion strains, locus YMR223W, strain ubp8, stronger effect = lower value 0.965 | S. cerevisiae deletion strains, locus YMR231W, strain pep5, stronger effect = lower value 0.998 | S. cerevisiae deletion strains, locus YMR307W, strain GAS1, stronger effect = lower value 0.782 | S. cerevisiae deletion strains, locus YNL067W, strain RPL9B, stronger effect = lower value 0.979 | S. cerevisiae deletion strains, locus YNL128W, strain TEP1, stronger effect = lower value 0.992 | S. cerevisiae deletion strains, locus YNL209W, strain ssb2, stronger effect = lower value 1 | S. cerevisiae deletion strains, locus YNL233W, strain BNI4, stronger effect = lower value 0.989 | S. cerevisiae deletion strains, locus YNL248C, strain rpa49, stronger effect = lower value 0.979 | S. cerevisiae deletion strains, locus YNL250W, strain rad50, stronger effect = lower value 0.983 | S. cerevisiae deletion strains, locus YNL271C, strain bni1, stronger effect = lower value 0.983 | S. cerevisiae deletion strains, locus YNL298W, strain CLA4, stronger effect = lower value 0.966 | S. cerevisiae deletion strains, locus YNL307C, strain MCK1, stronger effect = lower value 0.967 | S. cerevisiae deletion strains, locus YNL322C, strain KRE1 (second series), stronger effect = lower value 1.01 | S. cerevisiae deletion strains, locus YNR049C, strain mso1, stronger effect = lower value 1.01 | S. cerevisiae deletion strains, locus YNR052C, strain pop2, stronger effect = lower value 0.987 | S. cerevisiae deletion strains, locus YOL006C, strain TOP1, stronger effect = lower value 0.902 | S. cerevisiae deletion strains, locus YOL012C, strain htz1 0.926 | S. cerevisiae deletion strains, locus YOL147C, strain pex11, stronger effect = lower value 1 | S. cerevisiae deletion strains, locus YOR001W, strain rrp6, stronger effect = lower value 0.986 | S. cerevisiae deletion strains, locus YOR061W, strain CKA2, stronger effect = lower value 1.01 | S. cerevisiae deletion strains, locus YOR069W, strain VPS5, stronger effect = lower value 1.01 | S. cerevisiae deletion strains, locus YOR070C, strain gyp1, stronger effect = lower value 0.998 | S. cerevisiae deletion strains, locus YOR080W, strain dia2, stronger effect = lower value 1 | S. cerevisiae deletion strains, locus YOR083W, strain WHI5, stronger effect = lower value 0.914 | S. cerevisiae deletion strains, locus YOR106W, strain vam3, stronger effect = lower value 0.916 | S. cerevisiae deletion strains, locus YOR136W, strain idh2, stronger effect = lower value 0.997 | S. cerevisiae deletion strains, locus YOR144C, strain elg1, stronger effect = lower value 0.995 | S. cerevisiae deletion strains, locus YOR184W, strain ser1, stronger effect = lower value 0.945 | S. cerevisiae deletion strains, locus YOR265W, strain rbl2, stronger effect = lower value 0.999 | S. cerevisiae deletion strains, locus YOR270C, strain vph1, stronger effect = lower value 1.11 | S. cerevisiae deletion strains, locus YOR290C, strain snf2, stronger effect = lower value 0.94 | S. cerevisiae deletion strains, locus YOR316C, strain cot1, stronger effect = lower value 0.991 | S. cerevisiae deletion strains, locus YPL051W, strain arl3, stronger effect = lower value 0.941 | S. cerevisiae deletion strains, locus YPL078C, strain atp4, stronger effect = lower value 0.929 | S. cerevisiae deletion strains, locus YPL106C, strain sse1, stronger effect = lower value 1.03 | S. cerevisiae deletion strains, locus YPL240C, strain hsp82, stronger effect = lower value 1.01 | S. cerevisiae deletion strains, locus YPR119W, strain clb2, stronger effect = lower value 0.991 | S. cerevisiae deletion strains, locus YPR141C, strain kar3, stronger effect = lower value 0.993 | S. cerevisiae deletion strains, locus YPR163C, strain tif3, stronger effect = lower value 0.985 | S. cerevisiae deletion strains, locus YPR167C, strain met16, stronger effect = lower value 0.991 | S. cerevisiae deletion strains, strain wtn01, stronger effect = lower value 0.978 | S. cerevisiae strains, strain wild type, stronger effect = lower value 1.01
